This passage reports activity remaining results from PubChem BioAssay.

A number with no mark means an inactive call. How the calls were made is not given here.

This test concerns Aerobactin synthetase IucA (Klebsiella pneumoniae hvKP1). As to the kind of experiment: IucA enzyme inhibition, primary screen, biochemical, Spectrum library (AID 1346200).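 Further: 100% = wells without compound and 0% = wells lacking enzyme.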 To be noted: malachite green pyrophosphate, A620, at 8 µM, stronger effect = lower value.
On to `COc1ccc(-c2coc3cc(OC)cc(OC)c3c2=O)cc1`, for which the activity remaining was 103%.

For `CS(=O)(=O)CCCCN=C=S`, the activity remaining is 101%. In the case of `C=CC(C1=CC(=O)C=CC1=O)c1ccccc1` (stereo unspecified), the activity remaining is 119%. With `Cc1coc2c1C(=O)C(=O)c1c-2ccc2c1CCCC2(C)C` the figure was 103%; with `O=c1c(O)c(-c2ccc(O)c(O)c2)oc2c(O[C@@H]3O[C@H](CO)[C@H](O)[C@@H](O)[C@H]3O)c(O)cc(O)c12`, 96.1%.

With `CCCCC1=NC2(CCCC2)C(=O)N1Cc1ccc(-c2ccccc2-c2nn[nH]n2)cc1`, the activity remaining is 121%. With `COc1cc(O)c2c(=O)cc(C)oc2c1CC=C(C)C`, the activity remaining is 83.4%. With `COC1=CC(C)[C@@H]2C[C@H]3OC(=O)C[C@H]4C(C)=C(OC)C(=O)C([C@@]34C)[C@@]2(C)C1=O` (stereo partly specified) the figure was 97.8%. With `CC(=O)NS(=O)(=O)c1ccc(N)cc1` the figure was 126%. For `O=C(O)c1cn(C2CC2)c2cc(N3CCNCC3)c(F)cc2c1=O`, the activity remaining is 77.6%.

Consider `C=CC(N)CCC(=O)O` (stereo unspecified), for which the activity remaining was 119%. Turning to `N[C@H](Cc1ccccc1)C(=O)O`, the activity remaining was 122%. For `C[C@@H]1CC[C@@]2(OC1)O[C@H]1CC3C4CC[C@H]5C[C@@H](O)CC[C@]5(C)C4CC[C@]3(C)[C@H]1[C@@H]2C` (stereo partly specified), the activity remaining is 101%. In the case of `COc1cccc2c1CCC1CC(=O)CC[C@]21C` (stereo partly specified) it was 119%. As for `CCN(CC)CCNC(=O)COc1ccc(OC)cc1`, the activity remaining was 108%. In the case of `CCCCOC(=O)c1ccc(N)cc1`, the activity remaining was 85.9%. With `CC(=O)OCC[C@H](C)CCC=C(C)C` the figure was 104%; with `Nc1ccc(S(=O)(=O)Nc2ncccn2)cc1`, 120%; with `C[C@]12C=CC(=O)C=C1CCC1C3C[C@@H](O)[C@](O)(C(=O)CO)[C@@]3(C)C[C@H](O)[C@@]12F` (stereo partly specified), 125%.

Regarding `O=C(O)C1(O)C[C@@H](O)C(O)[C@H](O)C1` (stereo partly specified), the activity remaining was 89.8%. With `NS(=O)(=O)c1cc2c(cc1Cl)NC(C(Cl)Cl)NS2(=O)=O` (stereo unspecified) the figure was 108%; with `NC(CSCSCC(N)C(=O)O)C(=O)O` (stereo unspecified), 95.5%. With `O=C(OCc1ccccc1)c1ccccc1` the figure was 108%; with `CCCCCC1C(=O)CCC1CC(=O)OC` (stereo unspecified), 118%; with `C[n+]1ccccc1/C=N/O`, 117%.

With `COc1cc(O)ccc1C(C)=O`, the activity remaining is 124%.
